Screens (PubChem)
An excerpt weighted towards active compounds, which were near 6.2% of everything screened.
HT1080 IDH1KD tx: qHTS for induction of synthetic lethality in tumor cells producing 2HG: qHTS for the HT-1080-IDH1KD cell line; Potency, µM (doses to about 46.1 µM), usual class: cytotoxic; 360,000 tested, 2% active; HT-1080 IDH1 knockdown viability, ATP luminescence, 48 h
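In this qHTS, HT-1080 cells depleted of IDH1 are exposed for 48 h at 37 °C to compound titrations. Toxicity is scored from CellTiter-Glo luminescence, with DMSO as full viability and medium alone as none.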
KB-3-1 tox: qHTS assay for MDR1-selective chemotherapeutics: Primary screen using the parental adenocarcinoma cell KB-3-1. KB-3-1 viability, CellTiter-Glo ATP luminescence, 72 h. Potency, µM (titrated, usually from 46.1 µM), actives largely listed as cytotoxic. 400,000 tested, 1.4% active; also: nearly all actives have a fitted effect of over 60% in size
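Multi-concentration cytotoxicity screen in KB-3-1 cells grown in DMEM lacking phenol red with 10% FBS. After 72 h at 37 °C with compound, ATP-dependent luminescence was recorded.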
ATXN viability: Viability Counterscreen for Primary qHTS for Inhibitors of ATXN expression; S2 cells (HEK-293 line with an ATXN2-luciferase reporter) viability, CellTiter-Fluor protease fluorescence, 24 h; Potency, µM (doses to about 56.7 µM), usual class: cytotoxic; 400,000 tested, 0.49% active; AID 651635, 2014; also: nearly all actives have a fitted effect of over 40% in size
HT1080-NT tox: qHTS for induction of synthetic lethality in tumor cells producing 2HG: qHTS for the HT-1080-NT fibrosarcoma cell line. HT-1080-NT fibrosarcoma viability, CellTiter-Glo ATP luminescence, 48 h. Potency, µM (top dose mostly 46.1 µM), most hits filed as cytotoxic. 360,000 tested, 1.6% active. AID 686970, 2013;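 also: NT is the 2HG producing partner of a matched IDH1 knockdown line; nearly all actives have a fitted effect of over 55% in size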
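HT-1080-NT fibrosarcoma cells (2HG-overproducing), 750 cells/well in RPMI with 5% FBS, dosed after 2 h and incubated 48 h at 37C. CellTiter-Glo luminescence normalized to DMSO and no-cell wells; concentration-response curves fitted and classed.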
ATXN2 expr inh: Primary qHTS for Inhibitors of ATXN expression. HEK-293 ATXN2-luciferase reporter, luminescence, 24 h. Potency, µM (top dose mostly 57 µM), usual class: inhibitors. 360,000 tested, 0.72% active. AID 1745845, 2022; also: nearly all actives have a fitted effect of over 55% in size
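ATXN2-luciferase reporter cells (luciferase flanked by upstream and downstream ATXN2 gene portions) were treated 24 h at 37 °C with compounds at up to 57 uM. SteadyGlo luminescence gave expression; GF-AFC fluorescence gave viability.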
KB-V1 MDR tox: qHTS assay for MDR1-selective chemotherapeutics: Primary screen using the drug-selected MDR subline cells KB-V1; KB-V1 MDR cells viability, CellTiter-Glo, 72 h; Potency, µM (top dose mostly 46.1 µM), actives largely listed as cytotoxic; 400,000 tested, 3.4% active; AID 1347076, 2019; also: nearly all actives have a fitted effect of over 60% in size
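KB-V1 MDR subline cells in DMEM (phenol-red free, 10% FBS) exposed to compounds in qHTS concentration series for 72 h at 37 degrees C. Viability read by CellTiter-Glo luminescence; concentration-effect curves fitted after normalization and correction.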
Numbers stand for hits; 0 = inactive; ? = inconclusive; - = no result shown; ! = repeats disagree; [ ] = remark or other dose. Calls follow the shape of the dose curve; as a rule, active = well fitted curve in the direction sought with a large enough effect; inconclusive = small, poorly fitted or top-dose-only effect, or another doubt; inactive = no such curve, though single readings can be large; an effect the other way counts as inactive or inconclusive.

SMILES | HT1080 IDH1KD tx | KB-3-1 tox | ATXN viability | HT1080-NT tox | ATXN2 expr inh | KB-V1 MDR tox
O=C(Nc1ccc(Cl)cc1C(=O)Nc1ccc(Br)cn1)c1ccco1 | ? | 0 | 0 | 0 | 0 | 5.2µM
CC[C@H](C)[C@@H](CN[C@H](CCCCNC)CNC)NCC1CCCC1 | 0 | 0 | 0 | 0 | 0 | 0
COc1cc(OC)cc(C(=O)NCC(=O)N2CCCCC2)c1 | 0 | 0 | 0 | 0 | 0 | 0
CN(Cc1ccccc1)C(=O)c1nc(-c2ccc(Cl)cc2)n2c1CCCCC2 | - | 0 | ? | - | 0 | 0
Cc1cc(SC(C)C(=O)Nc2ncc(Cl)cc2Cl)nc2ccccc12 (centres undefined) | 0 | 0 | 0 | 0 | 0 | 18µM
CCOC(=O)C1=CCN(S(=O)(=O)c2ccc(Br)cc2)C1c1ccc(C)cc1 (centres undefined) | ? | 0 | 0 | 0 | 0 | ?
CCc1cc(=O)oc2cc(C)c(CN3CCCC(C)C3)c(O)c12 (centres undefined) | 0 | 0 | 0 | 0[9.24 µM] | 0 | ?
CCOC(=O)c1ccc(NC2=CC(=O)C(=O)c3ccccc32)cc1 | 0 | ? | ? | 0 | 0 | ?
Cc1cccc(C)c1NC(=O)Cn1cnc2c(=O)n(C)c(=O)n(C)c21 | 0 | 0 | 0 | 0 | 0 | 0
CCCCC1C(=O)NN(c2ccccc2)C1=O (centres undefined) | 4.6µM | ? | 0 | 1.8µM | 0 | 0
NCCCN(Cc1ccc(Cl)c(Cl)c1)c1ccccn1 | 11µM | - | - | 13µM | - | -
CCCN1CNc2c(c(=O)[nH]c(=S)n2CCc2c(C)cccc2C)C1 | 0 | - | - | 0 | - | -
C=CCN(c1ccc(C(=O)Nc2ccc(C)c(C)c2)cc1)S(C)(=O)=O | 0 | 0 | 0 | 0 | 0 | 21µM
CCOc1c(OC(C)=O)ccc(/C=C/c2ccc3cccc(OC)c3n2)c1[N+](=O)[O-] | 0 | 0 | 0 | 0 | 0 | 16µM
COc1ccc(N(C(=O)c2cccc(C)c2)S(=O)(=O)c2ccc3c(c2)n(C)c(=O)n3C)cc1 | - | 0 | ? | - | 0 | 0
COc1ccc(OC)c(CCNC(=O)c2sc3nc4n(c(=O)c3c2C)CCCC4)c1 | - | 0 | - | - | - | 0
COc1cc(C2c3cc4c(cc3C(OC3OC5COC(c6cccs6)OC5C(O)C3O)C3COC(=O)C23)OCO4)cc(OC)c1O (centres undefined) | ? | 4.11µM | ? | ? | 0.316µM | 0
COc1cccc2c1C(=O)c1c(O)c3c(c(O)c1C2=O)C[C@@](O)(C(=O)CO)C[C@H]3O[C@H]1C[C@H](N)[C@H](O)[C@H](C)O1 | - | - | - | - | 0.27µM | -
CCn1c(-c2ccccc2F)nc2cc(NC(C)=O)cc(C(=O)NC(c3ccccn3)C(F)(F)F)c21 (centres undefined) | - | - | 0 | - | - | -
CS(=O)(=O)c1ccc(S(=O)CC(=O)OCc2ccccc2)c([N+](=O)[O-])c1 (centres undefined) | 4.1µM | 0 | - | 5.8µM | ? | 0
C#CCN(C[C@@H]1[C@@H](OC(=O)NC2CCCC2)[C@@H](OC(=O)NC2CCCC2)Cn2c(=O)ccc(=O)n21)S(=O)(=O)c1ccc(C)cc1 | 8.2µM | 0 | 11µM | 7.3µM | ? | 0
CC1=C(C(=O)OC2CCCC2)C(c2ccc(Cl)cc2)CC(=O)N1 (centres undefined) | - | 0 | 0 | - | 0 | 0
CC(C)Oc1cc(F)ccc1-c1cc(C(=O)NCc2cccs2)[nH]n1 | 0 | 0 | 0 | 0 | 0 | 0
Cc1c(C#N)c2ccccc2n1C | 0 | ? | 0 | 0 | 0 | 0
COC(=O)[C@@]12C[C@@H](CC(=O)NCc3cccs3)C(=O)N(Cc3cccc4ccccc34)C1=CCC(C)(C)C2 | ? | ? | - | ? | - | 16µM
SMILES | HT1080 IDH1KD tx | KB-3-1 tox | ATXN viability | HT1080-NT tox | ATXN2 expr inh | KB-V1 MDR tox
COc1ccc(-c2nc3c(c(SCC(=O)Nc4ccccc4F)n2)Cc2cc(C)ccc2O3)cc1 | - | 0 | 0 | - | 0 | 0
Cc1ccc2nc3[nH]c(=O)[nH]c(=O)c3c(N)c2c1 | 0 | ? | 0 | 0 | 0 | ?
O=C(NC1CCCC1)C1C(c2ccc(C(F)(F)F)cc2)=Nc2ccccc2N1C(=O)c1cccc(C(F)(F)F)c1 (centres undefined) | 0 | 0 | - | 0 | - | 0
CC(O)(CS(=O)(=O)Cc1ccccc1)C(=O)Nc1ccc(C(F)(F)F)cc1 (centres undefined) | ? | 0 | 0 | 0 | 0 | 21µM
COc1cccc(/C=C2/SC(=S)N(CCC(=O)N3CCOCC3)C2=O)c1 | ? | 16µM | 0 | 0 | 0 | ?
CCS(=O)(=O)N1Cc2ccccc2CC1C(=O)Nc1ncc(C)s1 (centres undefined) | 0 | 0 | ? | 0 | - | ?
O=C(c1cccs1)N1CCN(Cc2ccccc2)CC1 | 0 | 0 | 0 | 0 | 0 | 0
N#CC1C(=N)Cc2ccccc2-c2ccccc21 (centres undefined) | 16.4µM | ? | ? | 11.6µM | 0 | 14.6µM
Cc1ccc(-c2cc(C(=O)Nc3ccccc3C(N)=O)c3ccccc3n2)o1 | 0 | 0 | ? | 0 | 0 | ?
Cc1ccc2c(=O)c(C(=O)c3ccccc3)cn(CC(=O)Nc3ccc(C)c(Cl)c3)c2n1 | - | 0 | 0 | - | 0 | 0
Cc1ccc(S(=O)(=O)Nc2ccc3ncccc3c2[N+](=O)[O-])cc1 | 0 | 18.4µM | 0 | 0 | 0 | 20.6µM
COc1ccc(CNC(=O)C2(C)Cc3c(-c4ccc5c(c4)OCO5)ccnc3O2)cc1OC (centres undefined) | ? | 0 | 0 | 0 | 0 | 0
CC(=O)n1cc(/C=N/NC(N)=S)c2ccccc21 | 0 | ? | 0 | 0 | 0 | 5.2µM
NC(=O)c1c(NC(=O)CSc2nnc(Cc3ccccc3)n2Cc2ccco2)sc2c1CCC2 | ? | 0 | 0 | 0 | ? | 14.6µM
CCn1cc(CN2CCOc3ccc(C(O)C4CCCCC4)cc3C2)c(C)n1 (centres undefined) | - | - | 0 | - | - | -
COc1ccc(NC(=O)C2CCC(CNS(=O)(=O)c3csc(C(N)=O)c3)CC2)cc1 (centres undefined) | - | 0 | 0 | - | 0 | 0
CCc1ccc2oc(C(=O)N3CCN(c4ccccc4OC)CC3)cc(=O)c2c1 | 13µM | 18.4µM | 0 | ? | 0 | 23.1µM
COc1cc(-c2nn3c(COc4ccccc4)nnc3s2)cc(OC)c1OC | 0 | 0 | 0 | 0 | 0 | 5.2µM
Cc1cc(C)c2nc(NNC(=O)c3ccc(S(=O)(=O)N4CC(C)CC(C)C4)cc3)sc2c1 (centres undefined) | 12µM | 0 | 0 | ? | ? | 0
Clc1ccc(-c2nnc(-c3ccccc3)o2)cn1 | 0 | 0 | 0 | 0 | 0 | 0
Cc1nnc(OCc2nc3ccccc3n2C)c2ccccc12 | 0 | ? | 0 | 0 | 0 | 9.2µM
COc1ccccc1N(C)S(=O)(=O)c1ccc(C(=O)Nc2ccc3nc(C)sc3c2)cc1 | 0 | ? | ? | 0 | ? | 23.1µM
CCOc1ccc(Br)cc1S(=O)(=O)Nc1ccc(C(=O)OCC(=O)N(C)c2ccccc2)cc1 | 0 | 0 | 0 | 0 | 0 | 0
